Screening results as filed in PubChem BioAssay.
An excerpt weighted towards active compounds, which were near 32% of everything screened.
PostGolgi ctrl – inhibits growth of the yeast control strain; actives 5% (n = 98,000); inhibition, % at 10 µM; efflux-deficient yeast background strain, growth absorbance A615, 16 h; AID 738
CYP2C9 inh – blocks human cytochrome P450 2C9; actives 20% (n = 96,000); CYP2C9 Supersomes, luciferin-H conversion, luminescence; inhibition, % at 5 µM; AID 777; P11712;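 active = blocking of liver enzyme CYP2C9 beyond about 50% at 5 µM, limit read from the data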
Target sequence (P11712 whole entry, looked up): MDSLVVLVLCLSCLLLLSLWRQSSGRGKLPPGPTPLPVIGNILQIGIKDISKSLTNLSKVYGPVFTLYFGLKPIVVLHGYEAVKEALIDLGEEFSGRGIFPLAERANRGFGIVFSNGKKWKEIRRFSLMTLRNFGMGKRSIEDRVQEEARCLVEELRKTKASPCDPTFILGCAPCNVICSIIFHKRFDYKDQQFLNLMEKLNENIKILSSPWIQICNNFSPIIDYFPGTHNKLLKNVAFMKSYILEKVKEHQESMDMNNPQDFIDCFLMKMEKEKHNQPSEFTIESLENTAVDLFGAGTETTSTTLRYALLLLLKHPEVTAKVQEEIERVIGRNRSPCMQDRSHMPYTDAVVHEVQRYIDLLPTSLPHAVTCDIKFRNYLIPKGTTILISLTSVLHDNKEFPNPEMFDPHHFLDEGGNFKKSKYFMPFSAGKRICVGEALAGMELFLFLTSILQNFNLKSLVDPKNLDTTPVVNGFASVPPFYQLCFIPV
CYP2C9 activ – activators of human CYP2C9; AID 1024; actives 1.4% (n = 96,000); activation factor at 5 µM; recombinant CYP2C9, luciferin-H conversion, luminescence; active compounds read high; factor 1 = untreated enzyme, 0 = blocked; P11712;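 active = activation factor of 2 or more for CYP2C9 at a 5 µM dose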;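 also: 0 = sulfaphenazole-blocked wells and 1 = vehicle-only wells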
CYP2C19 act – increases human CYP2C19 enzyme activity; recombinant CYP2C19, luciferin-H EGE luminescence; active compounds read high; 0 = fully inhibited enzyme, 1 = untreated enzyme; P33261; activation factor at 5 µM; 96,000 tested, under 10 active;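 active = activation factor of at least 2 at 5 µM in the primary screen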;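 also: 0 = wells with 2.5 mM tranylcypromine and 1 = vehicle-only wells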
PostGolgi yeast – growth inhibition of a yeast mutant, post-Golgi transport screen | inhibition, % at 10 µM | actives 0.9% (n = 98,000) | post-Golgi transport phenotypic cell assay;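 also: yeast cells grown in 1536-well plates; yeast grown about 18 h at 30C before absorbance read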
CYP2C19 inh – human CYP2C19 inhibition; P33261; CYP2C19 Supersomes, luciferin-H EGE luminescence, 30 min; inhibition, % at 5 µM; actives 21% (n = 96,000); AID 778;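 active = CYP2C19 inhibition above a set limit at 5 µM in the primary screen, cut at about 50% in these data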;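 also: plate controls were negative control wells for no effect and 2.5 mM tranylcypromine positive control for full effect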
The depositor's hits bear a star; x = not tested or not shown. Rule as the data show it, unless noted: active = inhibition above about 30%; inactive = the rest.

SMILES | PostGolgi ctrl | CYP2C9 inh | CYP2C9 activ | CYP2C19 act | PostGolgi yeast | CYP2C19 inh
C=CCn1cc(/C=N\NC(=O)c2cc3c(ccc4ccccc43)o2)c2ccccc21 | 35* | 62* | 0.4 | 0.8 | 0 | 17
CC(=O)N1CCN(c2ccc(Oc3nnnn3-c3ccccc3)cc2)CC1 | 12 | -1 | 1 | 1 | -5 | 4
CCCCCCN1CC(O)=C(c2nc3ccccc3[nH]2)C1=N | 14 | 90* | 0.1 | 0.4 | -6 | 59*
CCCC(C)C(=O)N(Cc1ccccc1)c1ccccn1 (stereo not given) | -1 | 51* | 0.5 | 0.3 | -3 | 67*
COCCn1c(SCC(=O)Nc2ccc(Cl)cn2)nc2ccccc21 | 10 | -24 | 1.2 | 0.1 | -1 | 90*
O=C(NCc1ccco1)c1noc2c1CCCCC2 | -7 | 3 | 1 | 1 | -5 | 5
CCN(CC)C(=O)c1cc(-c2ccc(Br)cc2)on1 | 9 | 4 | 1 | 1 | 5 | 4
NC(=S)N/N=C/c1ccc(-c2cc(Cl)cc(Cl)c2)o1 | 68* | 6 | 0.9 | 1.1 | 30 | -14
CCCCNC(=O)c1ccc2c(c1)N(CC)C(=O)CS2 | 0 | 0 | 1 | 0.7 | 0 | 25
O=C(CSc1nnc(-c2ccco2)n1Cc1ccccc1)c1ccccc1 | 13 | 87* | 0.1 | 0.1 | 0 | 93*
CCOC(=S)NC(=O)c1sc2ccccc2c1Cl | 0 | 90* | 0.1 | 1 | -8 | 4
CCOC(=O)c1c(C)[nH]c(C)c1C(=O)CSc1nnc(-c2ccco2)n1Cc1ccccc1 | 4 | 98* | 0 | 0 | 1 | 99*
CCN(CC)c1nc2ccccc2c(N)c1-c1ccccc1 | -5 | 36 | 0.6 | 0.6 | -6 | 37
Cc1oc(CC(C)C)cc1C(=O)Nc1ccc(C(=O)O)cc1 | 5 | 2 | 1 | 1 | 4 | -1
CS(=O)(=O)N(CC(=O)O)c1cccc(Cl)c1 | 6 | -4 | 1 | 1 | 10 | 0
Cn1c(N)c(C(=O)COC(=O)Cn2cc(C(F)(F)F)ccc2=O)c(=O)n(C)c1=O | 16 | 10 | 0.9 | 1 | -5 | -2
COc1ccc2cc(C#N)c(N3CCN(Cc4nnnn4CCC(C)C)CC3)nc2c1 | 34* | 57* | 0.4 | 0.4 | -3 | 59*
CCOc1ccc(NC(=O)N(CCCN2CCOCC2)Cc2cccnc2)cc1 | 0 | 54* | 0.5 | 0.2 | -4 | 78*
COC(=O)c1cc2sc(Cl)cc2n1CC(=O)Nc1cccc(SC)c1 | 1 | 75* | 0.3 | 0.6 | -10 | 44
C=C(C)CSc1nnc(-c2ccccc2)n1N | -1 | -5 | 1 | 0.9 | 18 | 5
O=C1CC(c2ccc(S(=O)(=O)NCc3ccncc3)cc2)CN1 (stereo not given) | 18 | 54* | 0.5 | 0.1 | -6 | 85*
Clc1ccc(Cn2c(-c3cccnc3Cl)nc3ccccc32)c(Cl)c1 | 38* | 58* | 0.4 | 0.4 | 3 | 60*
Cc1ccc(S(=O)(=O)N2CCCC2C(=O)NC2=NCCS2)cc1 (stereo not given) | 4 | -18 | 1.2 | 0.7 | -3 | 25
CCOC(=O)c1sc2ncn(/N=C/c3ccccn3)c(=O)c2c1C | x | -1 | 1 | 1 | x | 1
O=C1c2ccccc2C(=O)N1CCn1c(=O)oc2ccccc21 | 3 | -9 | 1.1 | 0.7 | 12 | 32
SMILES | PostGolgi ctrl | CYP2C9 inh | CYP2C9 activ | CYP2C19 act | PostGolgi yeast | CYP2C19 inh
N#CC1=C(Nc2ccccc2)SC=C(c2ccc(F)cc2)N=C1N1CCOCC1 | 3 | 11 | 0.9 | 1 | 3 | -2
N#CC1=C(N)Oc2ccccc2C12C(=O)Nc1n[nH]c(-c3ccccc3)c12 (stereo not given) | 15 | 54* | 0.5 | 1.2 | 1 | -23
Cc1ccc(N=C2NC(=O)CS2)c(C)c1 | 18 | 12 | 0.9 | 0.8 | 0 | 18
O=C(Nc1ccccc1N1CCOCC1)c1cnccn1 | 17 | -2 | 1 | 1 | 3 | 0
CCOC(=O)c1cc(OC(=O)c2cccnc2)n(-c2ccccc2)n1 | -1 | 14 | 0.9 | 0.9 | 0 | 6
CC(=O)Nc1sc2c(c1C(N)=O)CCCC2 | 10 | 7 | 0.9 | 0.9 | -1 | 8
